Assay outcomes as filed in PubChem BioAssay.
Shown are actives, neighbours in structure and some others; about 7.5% of the full set was active somewhere.
ELG1 genotox = genotoxicity induction in ELG1-luciferase HEK293T cells; HEK293T ELG1-luciferase reporter, luminescence, 16 h; Potency, µM (top dose mostly 46 µM), for the others: at the top dose activity change, positive = activation, most hits filed as activators; actives 1.3% (n = 330,000); further: % of control where 0% means no effect; nearly all actives have a fitted effect of over 60% in size
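Genotoxicity was scored as increased ELG1-luciferase reporter signal, measured by ONE-Glo luminescence (30 min, room temperature). Compound or vehicle exposure of the HEK293T reporter cells lasted 16 hr at 37°C.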
SMN2 splice enh = SMN2 splice variant enhancement; Potency, µM (highest dose often 46.1 µM), for inactives: top-dose activity change, positive = activation, most hits filed as activators; actives 2.8% (n = 210,000); AID 1458; HEK293 SMN2-luciferase splicing reporter, luminescence, 30-36 h; further: % of control where 0% means no effect; nearly all actives have a fitted effect of over 55% in size
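qHTS luciferase splicing reporter: luminescence rises when SMN2 exon 7 is included in transfected HEK293 cells. Compound exposure lasted 30-36 h at 37C, with 4.5 mM final sodium butyrate as control, followed by a ONE-Glo read.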
Luc counter = counter-screen: inhibitors of Kinase-Glo firefly luciferase. Kinase-Glo luciferase, ATP luminescence, 8 min. actives 0.28% (n = 200,000). AID 1379. Potency, µM (doses to about 38.3 µM), inactives show at the highest dose activity change, negative = inhibition, actives largely listed as inhibitors. Q27757; further: on the % scale 0 is the no-effect control and ±100 the full control effect; nearly all actives have a fitted effect of over 60% in size
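Compounds were added to a substrate mix at pH 7.2 (50 mM imidazole, 10 uM ATP, within the enzyme's linear range), followed by Kinase-Glo detection reagent; luminescence was measured after 8 minutes at ambient temperature.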
Rab9 promoter act = Rab9 promoter activation; Huh7 Rab9 promoter-luciferase reporter, luminescence, 24 h; Potency, µM (top dose mostly 9.22 µM), for inactives: top-dose activation, negative = inhibition, usual class: activators; actives 2.8% (n = 320,000); AID 485297; further: % of control where 0% means no effect; nearly all actives have a fitted effect of over 60% in size
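Huh7 cells stably carrying a Rab9 promoter-luciferase reporter, 1500 cells per well in OP-MEM I with 10% FBS, treated with compound 24 hours at 37C. Luciferase activity read by luminescence after 10 minutes with Amplite reagent.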
FLuc counter = inhibits or activates purified firefly luciferase, miR-21 counter-screen; P08659; purified FLuc, Km substrates, luminescence inhibition; Potency, µM (doses to about 57.5 µM), without a hit: at the top dose activity change, negative = inhibition, hits mostly inhibitors; AID 588342; actives 6.9% (n = 360,000);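 further: plate controls were vehicle for no effect and reference inhibitor for full effect; nearly all actives have a fitted effect of over 55% in size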
Target sequence (P08659 whole entry, looked up): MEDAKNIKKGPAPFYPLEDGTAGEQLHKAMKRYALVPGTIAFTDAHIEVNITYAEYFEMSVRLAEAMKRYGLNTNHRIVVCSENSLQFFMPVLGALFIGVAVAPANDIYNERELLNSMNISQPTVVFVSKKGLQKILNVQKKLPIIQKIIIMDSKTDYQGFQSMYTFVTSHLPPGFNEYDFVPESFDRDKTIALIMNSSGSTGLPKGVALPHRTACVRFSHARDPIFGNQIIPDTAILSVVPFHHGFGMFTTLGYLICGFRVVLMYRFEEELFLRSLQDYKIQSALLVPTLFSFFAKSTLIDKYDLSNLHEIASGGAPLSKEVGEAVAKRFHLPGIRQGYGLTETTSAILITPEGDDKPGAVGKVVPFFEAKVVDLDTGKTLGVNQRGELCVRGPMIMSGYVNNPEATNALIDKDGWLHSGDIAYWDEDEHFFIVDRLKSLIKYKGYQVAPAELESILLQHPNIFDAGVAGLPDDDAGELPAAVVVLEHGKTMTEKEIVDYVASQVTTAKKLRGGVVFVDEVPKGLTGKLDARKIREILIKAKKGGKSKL
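Purified P. pyralis luciferase, 10 nM final, with Km-level 10 uM D-luciferin and 10 uM ATP in 50 mM Tris acetate pH 7.5, 10 mM Mg acetate, 0.01% Tween-20, 0.05% BSA; 6-point qHTS titration about 60 µM downward; luminescence read.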
NPC1 prom act = activators of NPC1 promoter. Potency, µM (titrated, usually from 9.22 µM), for the others: at the top dose activation, most hits filed as activators. actives 2.4% (n = 320,000). AID 485313. Huh7 NPC1 promoter luciferase reporter, 24 h; further: % of control where 0% means no effect; nearly all actives have a fitted effect of over 60% in size
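Cells: Huh7 expressing luciferase under the NPC1 promoter, 1500/well. Seeded 2 h, compound added, incubated 24 h at 37 °C. Luciferase reagent, 10 min ambient, then luminescence.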
Starred values were filed as active, the others as inactive; ? = inconclusive; . = not tested or not shown; [ ] = dose if it differs, or a comment. The call rests on the fitted dose curve; in most records, active means well fitted curve in the direction sought with a large enough effect; inconclusive means small, poorly fitted or top-dose-only effect, or another doubt; inactive means no such curve, though single readings can be large; an effect the other way counts as inactive or inconclusive. Potency means the concentration at half of the fitted maximal effect.

SMILES	ELG1 genotox	SMN2 splice enh	Luc counter	Rab9 promoter act	FLuc counter	NPC1 prom act
CCCn1c(=O)c2[nH]c(-c3ccc(OCC(=O)Nc4ccc(C#N)cc4)cc3)nc2n(CCC)c1=O	-25%	-4%	-4%	9%	?	3%
O=C([C@H](O)c1ccccc1)N1CCC[C@H]1CO	1%	3%	1%	1%	7%	-1%
COc1ccc(NC(=O)c2ccccc2NC(=O)c2ccco2)c(OC)c1	-7%	-8%	-9%	3%	19µM*	8%
O=C(Cn1ccsc1=NC(=O)C(F)(F)F)c1ccccc1	15%	?	4%	2.8µM*	-12%	?
CCOC(=O)CNc1nc(Cl)nc(Nc2ccc(C)cc2)n1	-2%	.	.	3%	2%	3%
N#Cc1ccc(OC(=O)c2cc(-c3ccc4c(c3)OCCO4)on2)cc1	.	.	.	.	21µM*	.
COc1ccccc1/C=C1\Oc2cc(OC(=O)N3CCOCC3)ccc2C1=O	4%	.	.	14%	11µM*	19%
OC(CNc1ncnc2sccc12)c1ccccc1 (stereo not drawn)	8%	.	.	1%	17µM*	?
CCCc1nnc(NC(=S)Nc2ccccc2)s1	?	?	0%	2.5µM*	?	?
Cc1ccc(-n2nc3ccc(N)cc3n2)c(C)c1	?	.	.	22%	7.6µM*	2%
CCc1ccc(NC(=O)C(=O)NCCc2sc(-c3ccc(C)cc3)nc2C)cc1	.	.	.	.	2%	.
O=C(Nc1cnccc1C(F)(F)F)NC1CCCCC1	-9%	.	.	0%	5%	0%
C=CCn1c(-c2ccc(OC)cc2)nc2nc3ccccc3nc21	14%	10µM*	-5%	-1%	?	1%
C/C(O)=C/c1nc2ccccc2[nH]c1=O	3%	-12%	2%	-3%	1%	-4%
COc1ccc(-n2ncc3c(NC(C)(C)CO)ncnc32)cc1	.	.	.	.	4.8µM*	.
NC(=O)/C(N=Nc1ccccc1)=N/Nc1ccccc1	11%	.	.	-1%	-10%	1%
COCCNC(=S)N=Nc1c(O)[nH]c2ccc([N+](=O)[O-])cc12	1%	.	.	-5%	0%	0%
CC(C)c1cc(C(=O)N/N=C/c2c[nH]c3ccccc23)n[nH]1	5%	.	.	16%	24µM*	13%
COc1ccc(OCCCSc2ncccn2)cc1	10µM*	25µM*	-1%	?	13µM*	?
Cc1cccc(NC(=O)CC(C)(C)C)c1	10%	.	-1%	0%	3%	3%
O=c1oc(-c2cc3ccccc3o2)nc2sc3c(c12)CCCC3	14%	?	-12%	?	2.4µM*	?
CCOC(=O)c1ccccc1NC(=O)c1cnc(N2CCOCC2)c2ccccc12	.	.	.	.	0%	.
O=C1COc2ccc(-c3cc(-c4ccc(F)cc4)c4c(n3)-c3ccccc3OC4)cc2N1	.	-6%	.	.	-6%	.
Cc1ccn2cc(-c3ccc(NC(=O)c4ccco4)cc3)nc2c1	?	4.5µM*	-13%	1.4µM*	3.4µM*	3.2µM*
COc1ccc(-c2csc(-c3[nH]cnc3N)n2)cc1	?	?	-6%	-1%	?	-5%
SMILES	ELG1 genotox	SMN2 splice enh	Luc counter	Rab9 promoter act	FLuc counter	NPC1 prom act
Cc1ccc(S(=O)(=O)NC(=O)Nc2ccc(N(C)C)cc2)cc1	?	.	.	?	24µM*	5%
O=C(NCCN1CCN(C(=O)c2ccc([N+](=O)[O-])cc2)CC1)C(=O)Nc1ccc(F)cc1	-1%	.	.	3%	-2%	-1%
CCOC(=O)c1cnc2c(ccc3ccccc32)c1Nc1ccc(OC)c(OC)c1	.	-1%	.	.	-1%	.
C=CCNc1ncnc2c1[nH]c1ccc(C)cc12	9.2µM*	2.8µM*	-2%	2.5µM*	4.3µM*	?
CCN(CC)C(=O)c1sc(NC(=O)c2ccncc2)c(C(=O)OC)c1C	-1%	-11%	1%	-4%	-2%	-3%
CC(C)CSC1=NSC2=NC(=O)/C(=C\c3coc4ccccc4c3=O)C(=N)N12	0%	21%	0%	-1%	17µM*	1%
Cc1cc(C)c(S(=O)(=O)Nc2cc(-c3cn4ccccc4n3)ccc2C)cc1C	.	6%	.	.	?	.
COc1ccc(CCN2C(=O)N(c3ccc(C)cc3)C(=O)C2CC(=O)Nc2ccc(F)cc2)cc1 (stereo not drawn)	.	11%	.	.	-11%	.
CN(C)C(CNC(=O)C1CCN(S(=O)(=O)c2ccccc2C(F)(F)F)CC1)Cc1ccccc1 (stereo not drawn)	-1%	.	.	?	0%	-2%
O=C(Nc1ccccc1C(=O)O)c1cccc(NC(=O)c2ccccc2Cl)c1	-2%	.	.	10%	19µM*	4%
N#Cc1ccc2c(c1)C[C@]1(c3ccsc3)Oc3c(c(=O)oc4ccccc34)C2O1	.	.	.	-4%[1.84 µM]	3.1µM*	-1%[1.84 µM]
O=C1NN(c2ccccc2)C(=O)/C1=C/c1ccc(-c2ccc(C(=O)O)cc2)o1	-2%	.	.	15%	21µM*	11%
CC(C)(C)OC(=O)N1CCC[C@H]1C(=O)Nc1ccc(C#N)cc1	0%	.	.	4%	0%	-2%
Cc1ccc(-c2nc3cc(Cl)ccc3o2)cc1NC(=O)COc1ccc(F)cc1	.	.	.	.	-9%	.
CCOc1ccc2nc(NC(=O)c3ccoc3C)sc2c1	?	2.5µM*	2.8µM*	0.5µM*	0.48µM*	0.56µM*
COc1ccc(/C=C2\CCc3ccccc3C2=O)cc1OC	17%	-25%	-6%	4%	5.4µM*	2%
Cc1[nH]n(-c2ccc(F)cc2)c(=O)c1/C=N/c1sc2c(c1C#N)CCCC2	-5%	-22%	-25%	0%	13µM*	1%
COc1cc(-c2nc3cnccn3c2Nc2ccccc2)ccc1O	6%	14µM*	4%	-7%	-9%	-7%
COc1ccc(N2CCN(C(=O)c3nn(-c4ccc(C)cc4)c(=O)n(C)c3=O)CC2)cc1	.	.	.	.	-2%	.
COc1ccccc1CNC(=O)CCNC(=O)c1ccco1	-1%	.	.	-3%	10%	-2%
O=C1c2[nH]nc(-c3ccccc3O)c2C(c2cccc(Br)c2)N1Cc1ccncc1 (stereo not drawn)	.	-17%	.	.	-2%	.
O=C(/C=C/c1ccc(Cl)c(Cl)c1)n1cccn1	2%	-5%	-13%	-1%	2.7µM*	2%
O=C(COCC(=O)N/N=C/c1ccccc1F)N/N=C/c1ccccc1F	1%	8%	-5%	13%	?	0%
COc1ccc(-c2nn(C)c3sc(C(=O)N4CCN(c5cccc(Cl)c5)CC4)cc23)cc1OC	.	-6%	.	.	2%	.
